In PubChem BioAssay AID1117359 (Southern Research Institute, 2015):
The whole screen tested about 1,500 compounds, of which about 460 (31%) were called active.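 The calls were made as follows: active = viability at or below 80% at any tested concentration, marking the compound as toxic; inactive = the rest.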 A selection follows. Results with a measured potency or affinity are listed apart.

Assay: THP-1 cell cytotoxicity, dose response, cytotoxicity control for Vif-APOBEC3G degradation inhibitor project, THP-1 cells (AID 1117359)
Conditions: THP-1 viability, CellTiter-Glo luminescence, 72 h; series mostly up to 40 µM
With `CC1(C)Cc2c(cnn2-c2ccccc2)C(NC(=O)CCCN2CCCCC2=O)C1` (stereo not given) the outcome was “inactive”.
For `CCOC(=O)c1ccc(CC(=O)c2ccc(O)c(O)c2O)o1`, the outcome was “inactive”.
For `Cc1ccc(C(=O)NNS(=O)(=O)c2ccc(F)cc2)cc1`, the outcome was “inactive”.
With `O=C(NNC(=O)c1ccccc1F)c1cccc(-n2cccc2)c1` the outcome was “inactive”.
In the case of `CN(C(=O)c1ccc(OC2CCN(S(=O)(=O)N(C)C)CC2)cc1)C1CCCCC1`, the outcome is reported as “inactive”.
With `CCOC(=O)Cn1c(=O)c2c(nc3n2CCN3Cc2ccccc2)n(C)c1=O` the outcome was “inactive”.
With `O=C(Cc1ccc2c(c1)OCCO2)N1CCN(S(=O)(=O)c2cccs2)CC1` the outcome was “inactive”.
In the case of `COc1ccc(N2CCC(CNS(=O)(=O)c3cccc(C(F)(F)F)c3)C2)cc1` (stereo not given), the outcome is reported as “inactive”.
In the case of `CN(C)/C=N/NC(=O)c1ccccc1Cl`, the outcome is reported as “inactive”.
With `C[C@H](NC(=O)OCc1ccccc1)C(=O)NNC(=O)[C@H](C)NC(=O)OCc1ccccc1` the outcome was “inactive”.
With `COC(=O)c1ccc(COc2ccc(/C=N/Nc3cccc(C(=O)O)c3)cc2)cc1` the outcome was “inactive”.
In the case of `O=C(Nc1ccc(COc2ccccc2)cc1)Oc1ccccc1N1CCOCC1`, the outcome is reported as “inactive”.
With `O=c1cc(OCc2ccccc2)cc[nH]1` the outcome was “inactive”.
In the case of `CCN(CC(=O)Nc1c(F)cccc1F)C(=O)c1cccc(-n2cccc2)c1`, the outcome is reported as “inactive”.
In the case of `CCCCC1=CC2=C(c3ccco3)C(=O)C(C)(OC(=O)c3ccc(OC)cc3)C(=O)C2=CN1CCCCO` (stereo not given), the outcome is reported as “inactive”.
With `CC(=O)Nc1ccc(C=C(C#N)c2ccc(C)cc2)cc1` the outcome was “inactive”.
For `CCOc1ccc(CCNC(=O)C2CC(C)=CCC2C(=O)O)cc1OCC` (stereo not given), the outcome was “inactive”.
In the case of `CCCCc1cc(=O)oc2cc(OCC(=O)N(CC)CC)c(Cl)cc12`, the outcome is reported as “inactive”.
For `C[C@H](NC(=O)NCc1cccs1)C(=O)O`, the outcome was “inactive”.
In the case of `CSc1cccc(NC(=O)C(C)C)c1`, the outcome is reported as “inactive”.
With `CCOC(=O)c1cc2c(c(CCO)n1)[C@H](CCO)N(S(=O)(=O)C(C)(C)C)C2` the outcome was “inactive”.
For `Cc1oc(/N=C/c2cccc3ccccc23)c(C#N)c1C`, the outcome was “inactive”.
With `CCN1CCN(Cc2cc(=O)oc3ccc(C)cc23)CC1` the outcome was “inactive”.
With `COC(=O)C(Cc1c[nH]c2ccccc12)NC(=O)C(C)C` (stereo not given) the outcome was “inactive”.
With `Cc1ccc(NC(=O)C(C)Sc2nc3nc(C)cc(C)n3n2)cc1` (stereo not given) the outcome was “inactive”.
For `O=S(=O)(c1ccc2nc(-c3ccco3)c(-c3ccco3)nc2c1)N1CCOCC1`, the outcome was “inactive”.
In the case of `Cc1ccc(CNC(=O)CN(c2cccc([N+](=O)[O-])c2)S(C)(=O)=O)cc1`, the outcome is reported as “inactive”.
For `CC(NC(=O)C(NS(=O)(=O)c1cccs1)C(C)C)c1ccc(S(N)(=O)=O)cc1` (stereo not given), the outcome was “inactive”.
With `Cc1cc(=O)nc2c3ccccc3n(C(C)C(=O)NCCC(C)C)n12` (stereo not given) the outcome was “inactive”.
For `Cc1cc(C)cc(N(CCC#N)C(=O)CSc2nc3nc(C)cc(C)n3n2)c1`, the outcome was “inactive”.
In the case of `Cc1ccc(OCc2ccc(C(=O)NN)o2)cc1C`, the outcome is reported as “inactive”.
In the case of `Cc1c(NC(=O)COC(=O)c2ccccc2Cl)c(=O)n(-c2ccccc2)n1C`, the outcome is reported as “inactive”.
For `NC(=O)c1ccc(NC(=O)CSc2nc3ccccc3c(=O)n2CCCN2CCOCC2)cc1`, the outcome was “inactive”.
For `O=C(NC1CCCCC1)C(c1ccc(Cl)cc1)N(C(=O)c1ccccn1)c1cccnc1` (stereo not given), the outcome was “inactive”.
In the case of `Cc1ccccc1Cn1cc(NC(=O)c2cc(C3CC3)on2)cn1`, the outcome is reported as “inactive”.
With `O=C(c1cccc(S(=O)(=O)N2CCCC2)c1)N1CCOCC1` the outcome was “inactive”.
For `COc1ccc(NC(=S)N(CCCN2CCCC2)Cc2ccco2)cc1`, the outcome was “inactive”.
For `CCOC(=O)C1(Cc2ccc(OC)cc2)CCN(C(=O)c2cccc3nccnc23)CC1`, the outcome was “inactive”.
For `CCOc1ccc(-n2c(C)nc(O)c2N=Nc2ccccc2)cc1`, the outcome was “inactive”.
In the case of `COc1cccc(NC(=O)Nc2nnc(N3C(C)CCCC3C)s2)c1` (stereo not given), the outcome is reported as “inactive”.
For `O=C1N=C(N2CCN(c3ccccc3)CC2)S/C1=C\c1ccco1`, the outcome was “inactive”.
For `CCCCn1c(N)c(N(CCOC)C(=O)c2cc(-c3ccco3)nc3ccccc23)c(=O)[nH]c1=O`, the outcome was “inactive”.
For `CCOc1ccc(/C=C2\SC(=S)N(CCC(=O)O)C2=O)cc1`, the outcome was “inactive”.
In the case of `C=CCOc1ccc(/C=C2\SC(=S)N(CCC(=O)O)C2=O)cc1`, the outcome is reported as “inactive”.
With `CN(CCC#N)C(=O)COC(=O)c1c2c(nc3ccccc13)/C(=C\c1ccco1)CC2` the outcome was “inactive”.
For `COc1ccccc1C(C#N)N1N=C(C)CC1(C)C` (stereo not given), the outcome was “inactive”.
With `CCCN(CC(=O)Nc1ccccc1C)C(=O)COC(=O)c1cnc(C)cn1` the outcome was “inactive”.
With `O=C(COc1ccccc1C(=O)O)Nc1ccc(SC(F)F)cc1` the outcome was “inactive”.
For `COc1ccccc1NC(=O)COC(=O)c1cc2c(s1)CCC2`, the outcome was “inactive”.
For `CN(C)CCCN(CCCN(C)C)C(=S)Nc1ccc(S(=O)(=O)N2CCOCC2)cc1`, the outcome was “inactive”.
For `CCNc1ccc(Br)cc(C(=O)/C=C/c2ccc(Cl)cc2)c1=O`, the outcome was “inactive”.
In the case of `CNc1ccc(Br)cc(C(=O)/C=C/c2ccc(OC)cc2)c1=O`, the outcome is reported as “inactive”.
For `COc1ccc(Br)c(C(=O)NC(C)(C)CO)c1`, the outcome was “inactive”.
With `O=C(CCc1ccccc1)NNC(=S)NCCc1ccccc1` the outcome was “inactive”.
In the case of `O=C1CCCCC1Oc1ccc2ccc(=O)oc2c1` (stereo not given), the outcome is reported as “inactive”.
With `Cc1ccc(OCCC(=O)OCC(=O)c2ccc3c(c2)NC(=O)CO3)cc1` the outcome was “inactive”.
With `CN=c1scc(C)n1/N=C/c1ccc(O)c(O)c1O` the outcome was “inactive”.
For `Oc1ccc(/C=N/N2CCOCC2)c(O)c1O`, the outcome was “inactive”.
With `Oc1ccc(/C=N/N2CCCCC2)c(O)c1O` the outcome was “inactive”.
With `CCOC(=O)C1CCCN(C(=O)c2cc(-c3ccco3)nc3ccccc23)C1` (stereo not given) the outcome was “inactive”.
With `Cc1nn(Cc2ccccc2)c(C)c1/C=N/NC(=O)c1ccccc1O` the outcome was “inactive”.
With `C=C(C)C(=O)Nc1cccc(C2=NOC3(C2)C[C@@H](C(N)=O)N(C(=O)/C=C/CC)C3)c1` (stereo not given in full) the outcome was “inactive”.
For `O=C1N=C(N2CCOCC2)SC1=Cc1ccco1`, the outcome was “inactive”.
In the case of `O=C(/C=C/c1ccco1)c1cccnc1`, the outcome is reported as “inactive”.
In the case of `COc1cc(-n2cnnn2)ccc1S(=O)(=O)N1CCOCC1`, the outcome is reported as “inactive”.
For `O=[N+]([O-])c1ccc(Cl)c(S(=O)(=O)Nc2cccc(S(=O)(=O)NC3=NCCC3)c2)c1`, the outcome was “inactive”.
For `CN1CCN(/C=C(\C#N)S(=O)(=O)c2ccc(Cl)cc2)CC1`, the outcome was “inactive”.
With `CC(C)(C)NC(=O)/C(=C/c1ccco1)c1ccccc1` the outcome was “inactive”.
For `COc1ccc(CN2CCSCC2)cc1C`, the outcome was “inactive”.
In the case of `COc1ccc(C(=O)CSc2nnc3n2CCCN3C(=O)Nc2ccccc2)cc1`, the outcome is reported as “inactive”.
For `CCC1=NN2C(=N)/C(=C\c3cccn3-c3cccc(Cl)c3)C(=O)N=C2S1`, the outcome was “inactive”.
For `O=C(Nn1cnnc1)c1cc(-c2cccc(Br)c2)nc2ccccc12`, the outcome was “inactive”.
In the case of `CC(C)Cn1c(SCC(=O)Nc2cccnc2Cl)nnc1-c1ccco1`, the outcome is reported as “inactive”.
For `CC(CNc1ccccc1O)C(=O)O` (stereo not given), the outcome was “inactive”.
With `C=CCc1cc(Cl)ccc1OC(=O)Nc1cccc(Cl)c1` the outcome was “inactive”.
With `[O-]/[N+](=C\C=C\c1ccccc1)c1ccccc1` the outcome was “inactive”.
With `O=C(COC(=O)C12CC3CC(CC(Br)(C3)C1)C2)Nc1ccc2[nH]c(=O)[nH]c2c1` the outcome was “inactive”.
For `Cc1cccc(NC(=O)CSc2nnc(CCC(=O)Nc3ccc(C)c(Cl)c3)n2C)c1`, the outcome was “inactive”.
For `N=C1C=CC=C2C1=NC1(CCCCC1)N2O`, the outcome was “inactive”.
With `CC(=O)c1ccc(N2C(=NC(=O)C3CCCO3)SC3CS(=O)(=O)CC32)cc1` (stereo not given) the outcome was “inactive”.
With `C[C@@H]1NC(=O)[C@H](CCC(N)=O)NC(=O)c2cc([N+](=O)[O-])cc(I)c2NCCC[C@@H](C(N)=O)NC1=O` the outcome was “inactive”.
In the case of `Cn1cc(CN2CCN(CCO)CC2)c(-c2ccc(Oc3ccccc3)cc2)n1`, the outcome is reported as “inactive”.
For `O=C(CSc1nnc(Cc2ccc(Cl)cc2)o1)Nc1ccccc1`, the outcome was “inactive”.
With `COc1ccccc1N1C(=O)CC(Nc2ccc(N3CCOCC3)cc2)C1=O` (stereo not given) the outcome was “inactive”.
With `COc1cccc(CNCC(=O)Nc2ccc(N3CCOCC3)cc2)c1` the outcome was “inactive”.
For `O=C(CC1C(=O)NCCN1Cc1ccc(F)cc1)NCCN1CCCc2ccccc21` (stereo not given), the outcome was “inactive”.
With `CCc1cccc(NC(=O)CCS(=O)(=O)c2ccc(Br)cc2)c1` the outcome was “inactive”.
For `O=C(CSc1nccc(=O)[nH]1)Nc1ccc2c(c1)OCCO2`, the outcome was “inactive”.
With `COc1ccc(NC(=O)C2CCCNC2)cc1OCC(C)C` (stereo not given) the outcome was “inactive”.
In the case of `Cc1cc(/C=C2\SC(=S)NC2=O)c(C)n1-c1ccccc1`, the outcome is reported as “inactive”.
With `Cc1c(C)n(C(=O)CSc2nc3ccccc3[nH]2)c2ccccc12` the outcome was “inactive”.
For `COc1ccc(C(=O)NC2CC3CCCC(C2)N3CC(C)C)cc1` (stereo not given), the outcome was “inactive”.
With `Cc1ccc(NC(=O)CSc2nnc([C@H](C)NC(=O)OC(C)(C)C)o2)c(C)c1` the outcome was “inactive”.
In the case of `CCOc1cc(C(C(=O)NCC2CCCO2)N(C(=O)Cn2nnc3ccccc32)c2cccc(OC)c2)ccc1O` (stereo not given), the outcome is reported as “inactive”.
In the case of `COc1cc(/C=C2/C(=O)N(c3ccc(Br)cc3)N=C2C)cc(OC)c1OC`, the outcome is reported as “inactive”.
With `O=C1NCC(O)=C1C=NC12CC3CC(CC(C3)C1)C2` the outcome was “inactive”.
With `CCN(CC)C(=O)CN1C(=O)C2(NC(=O)c3ccccc3N2)c2ccccc21` (stereo not given) the outcome was “inactive”.
With `CCc1cc2c(=O)n(-c3ccc(C)cc3)cnc2s1` the outcome was “inactive”.
With `CC(=O)NC1=NC(=O)/C(=C/c2cc(C)n(-c3cccc(C(=O)O)c3)c2C)S1` the outcome was “inactive”.
In the case of `O=C1NC(c2cccc(Br)c2)=N/C1=C\c1ccco1`, the outcome is reported as “inactive”.
In the case of `Nc1ccccc1NC1=CC(=O)CC(c2ccco2)C1` (stereo not given), the outcome is reported as “inactive”.
In the case of `O=C1CC(c2ccco2)CC(O)=C1C=Nc1cc(Cl)ccc1Cl` (stereo not given), the outcome is reported as “inactive”.
With `O=C1CCC/C(=N\NC(=O)c2ccc(COc3cccc4cccnc34)cc2)C1` the outcome was “inactive”.
For `O=C(NN(C(=O)c1ccccc1)c1ccccc1)c1ccccc1`, the outcome was “inactive”.
With `Oc1ccc(/C=N/N2CCCCC2)c(O)c1` the outcome was “inactive”.
In the case of `S=c1[nH]nc(C2CC2)n1Cc1ccco1`, the outcome is reported as “inactive”.
For `CCC(C)[C@H](NC(=O)Nc1ccccc1F)C(=O)OC` (stereo not given in full), the outcome was “inactive”.
With `Cc1nc2ccccc2n2c(O)c(CC(=O)O)cc12` the outcome was “inactive”.
In the case of `O=S(=O)(O)c1cc(Cl)cc(N=Nc2ccc(O)cc2O)c1O`, the outcome is reported as “inactive”.
With `Cc1nc2ccc(NS(=O)(=O)c3ccc(F)cc3F)cc2s1` the outcome was “inactive”.
